Rab9 prom act = qHTS Assay for Rab9 Promoter Activators | Huh7 Rab9 promoter-luciferase reporter, luminescence, 24 h | Potency, µM (series often up to 9.22 µM), for the others: at the top dose activation, negative = inhibition, hits mostly activators | 320,000 compounds, 2.8% hits | AID 485297, 2010; further: % of control where 0% means no effect; nearly all actives have a fitted effect of over 60% in size
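Using Huh7 cells stably transfected with Rab9 promoter–luciferase, compounds were incubated 24 h at 37 °C, 5% CO2; luciferase luminescence was read 10 min after reagent addition.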
ELG1 genotox = qHTS screen for small molecules that induce genotoxicity in human embryonic kidney (HEK293T) cells expressing luciferase-tagged ELG1 | HEK293T ELG1-luciferase reporter, luminescence, 16 h | Potency, µM (series often up to 46 µM), for the others: top-dose activity change, positive = activation, hits mostly activators | 330,000 compounds, 1.3% hits | AID 504466, 2011; further: % of control where 0% means no effect; nearly all actives have a fitted effect of over 60% in size
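HEK293T cells expressing luciferase-tagged ELG1 were exposed to compound or DMSO vehicle for 16 hr at 37 °C and 5% CO2. Luciferase activity was then measured with ONE-Glo after 30 min at room temperature.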
FLuc modulator = qHTS profiling assay for firefly luciferase inhibitor/activator using purifed enzyme and Km concentrations of substrates (counterscreen for miR-21 project). Luciferin 4-monooxygenase (Photinus pyralis), P08659. purified FLuc, Km substrates, luminescence inhibition. 360,000 compounds, 6.9% hits. Potency, µM (highest dose often 57.5 µM), for the others: top-dose activity change, negative = inhibition, usual class: inhibitors. AID 588342, 2011;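 further: plate controls were vehicle for no effect and reference inhibitor for full effect; nearly all actives have a fitted effect of over 55% in size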
Target sequence (P08659 whole entry, looked up): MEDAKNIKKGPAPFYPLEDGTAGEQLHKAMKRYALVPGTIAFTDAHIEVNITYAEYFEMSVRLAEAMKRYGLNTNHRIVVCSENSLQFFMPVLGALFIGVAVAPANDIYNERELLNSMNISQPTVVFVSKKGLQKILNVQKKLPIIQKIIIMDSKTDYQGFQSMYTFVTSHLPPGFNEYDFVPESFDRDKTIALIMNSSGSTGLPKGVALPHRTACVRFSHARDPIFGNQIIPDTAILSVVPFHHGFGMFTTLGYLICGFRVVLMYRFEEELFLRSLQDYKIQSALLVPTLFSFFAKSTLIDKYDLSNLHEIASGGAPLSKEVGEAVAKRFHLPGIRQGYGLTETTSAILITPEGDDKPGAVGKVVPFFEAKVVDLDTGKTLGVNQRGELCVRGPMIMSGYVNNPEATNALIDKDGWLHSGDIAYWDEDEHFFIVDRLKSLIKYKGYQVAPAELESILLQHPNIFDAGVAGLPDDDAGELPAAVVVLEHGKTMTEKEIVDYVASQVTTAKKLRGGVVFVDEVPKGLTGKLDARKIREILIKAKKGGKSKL
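Purified P. pyralis luciferase, 10 nM final, with Km-level 10 uM D-luciferin and 10 uM ATP in 50 mM Tris acetate pH 7.5, 10 mM Mg acetate, 0.01% Tween-20, 0.05% BSA; 6-point qHTS titration about 60 µM downward; luminescence read.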
Luc counter = Counterscreen for Luciferase (Kinase-Glo TM) Inhibition; Potency, µM (doses to about 38.3 µM), for inactives: at the highest dose activity change, negative = inhibition, usual class: inhibitors; 200,000 compounds, 0.28% hits; Luciferin 4-monooxygenase (Photuris pensylvanica), Q27757; AID 1379, 2008; Kinase-Glo luciferase, ATP luminescence, 8 min; further: on the % scale 0 is the no-effect control and ±100 the full control effect; nearly all actives have a fitted effect of over 60% in size
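Compound is pinned into ATP-containing buffer (10 uM ATP, imidazole pH 7.2, 7 mM MgCl2). Kinase-Glo luciferase reagent is then added. Light output is recorded following an 8-min room-temperature incubation.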
SMN2 splice enh = qHTS Assay for Enhancers of SMN2 Splice Variant Expression; HEK293 SMN2-luciferase splicing reporter, luminescence, 30-36 h; Potency, µM (titrated, usually from 46.1 µM), for inactives: top-dose activity change, positive = activation, hits mostly activators; 210,000 compounds, 2.8% hits; AID 1458, 2008; further: % of control where 0% means no effect; nearly all actives have a fitted effect of over 55% in size
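qHTS luciferase splicing reporter: luminescence rises when SMN2 exon 7 is included in transfected HEK293 cells. Compound exposure lasted 30-36 h at 37C, with 4.5 mM final sodium butyrate as control, followed by a ONE-Glo read.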
NPC1 promoter act = qHTS Assay for NPC1 Promoter Activators; Potency, µM (top dose mostly 9.22 µM), for the others: top-dose activation, actives largely listed as activators; AID 485313, 2010; 320,000 compounds, 2.4% hits; Huh7 NPC1 promoter luciferase reporter, 24 h; further: % of control where 0% means no effect; nearly all actives have a fitted effect of over 60% in size
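Stable NPC1-promoter luciferase Huh7 line; cpd (DMSO) 24 h, 37 °C, 5% CO2; Amplite luciferase reagent 10 min RT; luminescence readout. qHTS format.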
* = called active by the depositor; [ ] = remark or other dose. This is a sample that favours compounds with a hit; in the whole collection about 7.5% have one here. The call rests on the fitted dose curve; in most records, active means well fitted curve in the direction sought with a large enough effect; inconclusive means small, poorly fitted or top-dose-only effect, or another doubt; inactive means no such curve, though single readings can be large; an effect the other way counts as inactive or inconclusive. Potency means the concentration at half of the fitted maximal effect.

Screening COc1ccc(/C=N/NC(=O)c2cnccn2)c(OC)c1OC returned Rab9 prom act -1%, ELG1 genotox 3%, FLuc modulator 6% and NPC1 promoter act 1%.
Screening O=C(NCc1cc([N+](=O)[O-])ccc1O)c1cccnc1Sc1ccc(Cl)cc1 returned Rab9 prom act 16%, ELG1 genotox 6.5µM*, FLuc modulator inconclusive and NPC1 promoter act inconclusive.
COc1cccc(C(=O)Nc2ccc3c(c2)n(C)c(=O)n3C)c1 was read as Rab9 prom act 12%, ELG1 genotox inconclusive, FLuc modulator inconclusive and NPC1 promoter act 0%.
Screening CC(C)c1ccc(Nc2nnc(SC3CCOC3=O)s2)cc1 (stereo not drawn) returned Rab9 prom act 0%, ELG1 genotox -1%, FLuc modulator 7.6µM*, Luc counter -1%, SMN2 splice enh 5% and NPC1 promoter act 0%.
Cn1c(CCN2CCOCC2)nc2cc(NC(=O)c3cccs3)ccc21 was read as Rab9 prom act -4%, ELG1 genotox -1%, FLuc modulator 1%, Luc counter 2%, SMN2 splice enh 7% and NPC1 promoter act -3%.
Screening CCC(=O)N1c2ccccc2CC1C(=O)NCCc1ccccc1OC (stereo not drawn) returned FLuc modulator -3%.
`CN(C(=O)c1ccco1)c1nc(-c2ccc(F)cc2)cs1` gave Rab9 prom act 2.8µM*, ELG1 genotox inconclusive, FLuc modulator 2.7µM* and NPC1 promoter act 3.5µM*.
`CCCOc1ccc(NC(=O)CC2C(=O)N(c3ccccc3)C(=O)N2Cc2ccc(F)cc2)cc1` (stereo not drawn) gave FLuc modulator -6%.
`CCOC(=O)c1c(C)c(C(=O)NCCOC)c(C)n1CC` gave Rab9 prom act -6%, ELG1 genotox -1%, FLuc modulator 1%, Luc counter -3%, SMN2 splice enh -2% and NPC1 promoter act -2%.
For Cc1ccc(-c2nn(CC(=O)NCc3ccccc3)c3c2cnc2ccc(F)cc23)cc1C the results were FLuc modulator 2%.
Screening O=C(CN1C(=O)c2ccccc2S1(=O)=O)c1ccc(O)c(O)c1 returned Rab9 prom act inconclusive, ELG1 genotox 7%, FLuc modulator -3% and NPC1 promoter act 18%.
`O=C1OCCC1Sc1nnc(-c2ccc3c(c2)OCO3)o1` (stereo not drawn) gave Rab9 prom act -2%, ELG1 genotox -1%, FLuc modulator 9.5µM*, Luc counter -3%, SMN2 splice enh -28% and NPC1 promoter act -4%.
`COc1cccc(NC(=O)CN(C)C(=O)c2cc(-c3ccc(C)o3)nc3ccccc23)c1` gave Rab9 prom act 0%, ELG1 genotox -5%, FLuc modulator 11µM* and NPC1 promoter act 5%.
Screening COc1ccc(C(CC(=O)c2ccc(O)cc2)S(=O)(=O)c2ccc(C)cc2)cc1 (stereo not drawn) returned Rab9 prom act 2%, ELG1 genotox inconclusive, FLuc modulator 9.5µM*, Luc counter -7%, SMN2 splice enh -15% and NPC1 promoter act inconclusive.
For O=C(OCC1CC(c2ccccc2)=NO1)c1ccc(Cl)cc1 (stereo not drawn) the results were Rab9 prom act -6%, ELG1 genotox -1%, FLuc modulator -10%, Luc counter -1%, SMN2 splice enh -1% and NPC1 promoter act 1%.
Screening Cc1c(C)n(CCc2ccccc2)c2ncnc(NN)c12 returned Rab9 prom act -14%, ELG1 genotox -3%, FLuc modulator -15% and NPC1 promoter act -26%.
`CC(C)CNC(=O)c1cc(-c2ccco2)on1` gave Rab9 prom act 4µM*, ELG1 genotox inconclusive, FLuc modulator 13µM*, Luc counter -8%, SMN2 splice enh inconclusive and NPC1 promoter act 4µM*.
For COc1ccccc1CNC(=O)c1ccc(Br)o1 the results were Rab9 prom act -11%, ELG1 genotox 3%, FLuc modulator -5%, Luc counter 3%[39.9 µM], SMN2 splice enh -25% and NPC1 promoter act -2%.
`C/C(=N\NC(=O)Cn1ccc(C(F)(F)F)n1)c1ccc2c(c1)OCO2` gave Rab9 prom act 11%, ELG1 genotox -3%, FLuc modulator -7%, Luc counter 0%, SMN2 splice enh -7% and NPC1 promoter act -2%.
O=C(Nc1ccc2c(c1)OCO2)c1cc(-c2ccc(Cl)cc2)on1 was read as FLuc modulator -1% and SMN2 splice enh 9%.
Screening CCN(CC(=O)Nc1ccc2c(c1)OCCO2)C(=O)/C=C/c1ccc(F)cc1 returned Rab9 prom act 27%, ELG1 genotox inconclusive, FLuc modulator 17µM*, Luc counter 1%, SMN2 splice enh 23% and NPC1 promoter act 0%.
For CCCNC(=O)c1cc(-c2ccco2)on1 the results were Rab9 prom act 3.5µM*, ELG1 genotox 16µM*, FLuc modulator 17µM*, Luc counter -17%, SMN2 splice enh 18µM* and NPC1 promoter act inconclusive.
`O=C(NCCOCCn1c(=O)oc2ccccc21)Nc1cccc(Cl)c1` gave FLuc modulator -1% and SMN2 splice enh -12%.
Screening Cc1cc(Cl)ccc1OCC(=O)Nc1cccc(S(=O)(=O)NC2=NCCCCC2)c1 returned Rab9 prom act 1%, ELG1 genotox -5%, FLuc modulator 13µM* and NPC1 promoter act 8%.
Screening CC1(C)Cc2ccccc2C(N/N=C/c2ccc([N+](=O)[O-])cc2)=N1 returned Rab9 prom act -2%, ELG1 genotox 5%, FLuc modulator -6%, Luc counter -1%, SMN2 splice enh -21% and NPC1 promoter act -3%.
COc1ccc(NC(=O)c2c(NC(=O)CCC(=O)O)sc3c2CCCCC3)cc1 was read as Rab9 prom act 11%, ELG1 genotox -1%, FLuc modulator -5%, Luc counter 4% and NPC1 promoter act -6%.
`CCOc1ccc(-n2ccnc2SCC(=O)Nc2ccc(OC)cc2OC)cc1` gave FLuc modulator -14%.
`O=C(Nc1ccc(NC(=O)C2CC2)nc1)c1ccccn1` gave Rab9 prom act 1.3µM*, ELG1 genotox inconclusive, FLuc modulator 6.7µM* and NPC1 promoter act 0.56µM*.
Screening CCc1nnc(NC(=O)CCC(=O)N2CCC(Cc3ccccc3)CC2)s1 returned Rab9 prom act -4%, ELG1 genotox -5%, FLuc modulator 1% and NPC1 promoter act 2%.
Screening NS(=O)(=O)c1ccc(N/N=C/c2cn(-c3ccccc3)nc2-c2cccs2)cc1 returned Rab9 prom act 11%, ELG1 genotox -1%, FLuc modulator 11µM* and NPC1 promoter act 4%.
For CN(C)c1ccc(NC(=O)CCCc2ccccc2)cc1 the results were Rab9 prom act 1.6µM*, ELG1 genotox 0.92µM*, FLuc modulator 2.4µM*, Luc counter -1%, SMN2 splice enh 16µM* and NPC1 promoter act 4µM*.

Source: PubChem BioAssay (National Center for Advancing Translational Sciences (NCATS))
